Laboratory results as given in PubChem BioAssay (Tox21).
Where “and” joins values, the source holds several entries; their conditions need not be identical. Equal values may be shown once. Results filed as inconclusive are left out. A call without a number means that no potency is given here. Some compounds were tested as several samples or in several runs, with calls that do not always agree. Calls of active or inactive are those of the source. Unless noted, calls follow the shape of the dose curve; as a rule, active = well fitted curve in the direction sought with a large enough effect in the repeat runs; inconclusive = weak or mixed curves; inactive = no such curve, though single readings can be large; an effect the other way counts as inactive or inconclusive.

Columns and labels:
[1] = qHTS assay to identify small molecule agonists of the peroxisome proliferator-activated receptor delta (PPARd) signaling pathway - cell viability counter screen (AID 743211); also: nearly all actives have a fitted effect of over 55% in size; also: potency is read from the fitted curve at half-maximal effect
Procedure, shortened: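 In the same wells used for beta-lactamase reporter measurement, cytotoxicity is scored by CellTiter-Glo. HEK293H PPARd-bla cells receive compound for 17 h at 37C following a 5 h settling period.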

[2] = biological target: Peroxisome proliferator-activated receptor delta (Homo sapiens) (UniProt Q03181); assay: qHTS assay to identify small molecule agonists of the peroxisome proliferator-activated receptor delta (PPARd) signaling pathway (AID 743212; calls by dose curve; also: potency is read from the fitted curve at half-maximal effect)
Sequence of Peroxisome proliferator-activated receptor delta (Homo sapiens) (Q03181 whole entry, looked up): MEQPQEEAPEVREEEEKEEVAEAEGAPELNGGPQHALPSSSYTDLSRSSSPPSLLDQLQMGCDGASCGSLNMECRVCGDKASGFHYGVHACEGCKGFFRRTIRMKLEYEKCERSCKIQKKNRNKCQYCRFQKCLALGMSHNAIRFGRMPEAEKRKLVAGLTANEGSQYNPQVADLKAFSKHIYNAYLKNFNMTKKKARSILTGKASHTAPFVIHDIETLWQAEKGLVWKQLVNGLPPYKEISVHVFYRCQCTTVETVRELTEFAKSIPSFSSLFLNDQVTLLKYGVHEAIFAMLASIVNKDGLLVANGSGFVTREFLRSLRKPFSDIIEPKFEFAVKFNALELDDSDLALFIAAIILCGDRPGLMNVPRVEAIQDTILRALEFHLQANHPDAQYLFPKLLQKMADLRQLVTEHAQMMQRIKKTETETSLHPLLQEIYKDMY
Procedure, shortened: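 GeneBLAzer UAS-bla HEK293H cells carrying a PPARδ construct were exposed to compounds at 37 °C. Beta-lactamase activity was read by FRET fluorescence after 2 h at room temperature with LiveBLAzer B/G substrate.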

[3] = qHTS assay to identify small molecule antagonists of the peroxisome proliferator-activated receptor delta (PPARd) signaling pathway - cell viability counter screen (AID 743213); also: nearly all actives have a fitted effect of over 50% in size; also: potency is read from the fitted curve at half-maximal effect
Procedure, shortened: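 PPARd-bla HEK293H cells (3000/well) got compound plus 300 nM L165041 agonist for 17 h at 37 C. Viability in the same wells came from CellTiter-Glo luminescence after 30 min at room temperature.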

[4] = biological target: Peroxisome proliferator-activated receptor delta (Homo sapiens) (UniProt Q03181); assay: qHTS assay to identify small molecule antagonists of the peroxisome proliferator-activated receptor delta (PPARd) signaling pathway (AID 743215; active = well fitted inhibition curve with a large enough effect in the signal ratio in the repeat runs, not every such curve was filed as active; the % refers to the signal ratio;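 also: cells stimulated with agonist L165041 at 300 nM final during compound exposure; series mostly up to about 62 µM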)
Procedure, shortened: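 Read-out is beta-lactamase FRET fluorescence, measured 2 h after substrate addition at room temperature. Beforehand, UAS-bla HEK293H cells carrying the PPARd reporter were exposed to compounds with L165041 at 300 nM final for 17 h at 37 C.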

[5] = biological target: Bile acid receptor (Homo sapiens) (UniProt Q96RI1); assay: qHTS assay to identify small molecule antagonists of the farnesoid-X-receptor (FXR) signaling pathway (AID 743217; active = well fitted inhibition curve with a large enough effect in the signal ratio in the repeat runs, not every such curve was filed as active; the % refers to the signal ratio)
Sequence of Bile acid receptor (Homo sapiens) (Q96RI1 whole entry, looked up): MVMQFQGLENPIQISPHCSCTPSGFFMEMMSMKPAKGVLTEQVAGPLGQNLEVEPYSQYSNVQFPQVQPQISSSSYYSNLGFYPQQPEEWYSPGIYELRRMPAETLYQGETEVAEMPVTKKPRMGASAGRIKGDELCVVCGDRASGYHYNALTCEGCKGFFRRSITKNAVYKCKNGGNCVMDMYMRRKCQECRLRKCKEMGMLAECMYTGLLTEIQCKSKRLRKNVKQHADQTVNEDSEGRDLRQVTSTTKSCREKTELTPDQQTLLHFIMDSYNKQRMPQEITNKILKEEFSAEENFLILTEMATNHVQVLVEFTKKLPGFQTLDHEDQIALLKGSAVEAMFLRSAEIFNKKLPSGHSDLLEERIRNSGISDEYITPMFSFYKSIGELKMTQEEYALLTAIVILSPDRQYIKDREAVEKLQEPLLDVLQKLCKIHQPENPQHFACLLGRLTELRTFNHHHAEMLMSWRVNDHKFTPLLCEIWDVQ
Procedure, shortened: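 HEK 293T FXR-UAS-bla, 5000 cells/well; compound + CDCA 50 uM final; 16 h, 37 °C; B/G FRET substrate 2 h RT; fluorescence.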

[6] = qHTS assay to identify small molecule agonists of the farnesoid-X-receptor (FXR) signaling pathway - cell viability counter screen (AID 743218); also: nearly all actives have a fitted effect of over 45% in size; also: potency is read from the fitted curve at half-maximal effect
Procedure, shortened: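 HEK 293T FXR-bla cells; 5 h pre-incubation, 16 h compound exposure at 37 C; LiveBLAzer substrate 2 h RT, then CellTiter-Glo 30 min RT, luminescence.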

[7] = biological target: Bile acid receptor (Homo sapiens) (UniProt Q96RI1); assay: qHTS assay to identify small molecule agonists of the farnesoid-X-receptor (FXR) signaling pathway (AID 743220; active = well fitted activation curve with a large enough effect in the signal ratio in the repeat runs, not every such curve was filed as active; the % refers to the signal ratio)
Procedure, shortened: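 Beta-lactamase reporter under UAS control in GeneBLAzer FXR HEK 293T cells (5000/well) measured with LiveBLAzer FRET substrate after 2 h at room temperature. Compound exposure lasted 16 h at 37C.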

[8] = biological target: Vitamin D3 receptor (Homo sapiens) (UniProt P11473); assay: qHTS assay to identify small molecule agonists of the vitamin D receptor (VDR) signaling pathway (AID 743222; calls by dose curve)
Sequence of Vitamin D3 receptor (Homo sapiens) (P11473 whole entry, looked up): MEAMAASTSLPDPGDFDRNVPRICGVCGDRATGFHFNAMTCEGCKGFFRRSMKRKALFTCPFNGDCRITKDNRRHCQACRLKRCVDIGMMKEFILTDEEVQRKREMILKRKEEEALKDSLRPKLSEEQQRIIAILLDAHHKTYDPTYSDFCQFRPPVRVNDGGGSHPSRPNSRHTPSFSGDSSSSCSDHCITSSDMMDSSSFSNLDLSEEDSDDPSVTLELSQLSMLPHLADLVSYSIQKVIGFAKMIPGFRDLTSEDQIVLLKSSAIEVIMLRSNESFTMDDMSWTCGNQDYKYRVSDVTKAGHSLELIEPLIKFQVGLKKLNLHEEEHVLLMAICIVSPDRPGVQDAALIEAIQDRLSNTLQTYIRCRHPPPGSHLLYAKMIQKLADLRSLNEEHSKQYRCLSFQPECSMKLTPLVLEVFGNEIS
Procedure, shortened: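 VDR-bla cells, 2,000/well; 4 h preincubation 37C; cpd (DMSO) 16 h; LiveBLAzer B/G substrate 2 h RT; fluorescence intensity read.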

[9] = qHTS assay to identify small molecule agonists of the NFkB signaling pathway - cell viability counter screen (AID 1159515; calls by dose curve; also: nearly all actives have a fitted effect of over 55% in size; also: potency is read from the fitted curve at half-maximal effect)
Procedure, shortened: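 Luminescence from CellTiter-Glo (30 min, room temperature) gives viability, measured in the same wells as the beta-lactamase reporter read. Cells were NFkB-bla ME-180, 2,000 per well, treated 5 hr with compounds.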

[10] = biological target: Nuclear receptor ROR-gamma (Homo sapiens) (UniProt P51449); assay: qHTS assay to identify small molecule antagonists of the retinoid-related orphan receptor gamma (ROR-gamma) signaling pathway (AID 1159521; also: nearly all actives have a fitted effect of over 50% in size; also: potency is read from the fitted curve at half-maximal effect)
Procedure, shortened: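 Test compounds were applied to Tet-on RORγ CHO cells 2 h ahead of doxycycline hyclate (1 uM final). Luciferase reporter activity was quantified by luminescence after 16 h at 37 C and 5% CO2.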

[11] = qHTS assay to identify small molecule agonists of the AP-1 signaling pathway - cell viability counter screen (AID 1159525; calls by dose curve; also: nearly all actives have a fitted effect of over 55% in size; also: potency is read from the fitted curve at half-maximal effect)
Procedure, shortened: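 AP-1-bla ME-180 cells in Opti-MEM with 0.5% dialyzed FBS, compound exposure 5 h at 37 C in 15-point titration. Viability read in the same wells as ATP content by CellTiter-Glo luminescence, normalised to tetra-n-octylammonium bromide and DMSO controls.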

[12] = qHTS assay to identify small molecule antagonists of the farnesoid-X-receptor (FXR) signaling pathway - cell viability counter screen (AID 743221; active = well fitted cell-killing curve with a large enough effect in the repeat runs, not every such curve was filed as active; also: nearly all actives have a fitted effect of over 50% in size; also: potency is read from the fitted curve at half-maximal effect)
Procedure, shortened: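 Here viability was scored by luminescence after CellTiter-Glo addition to wells already read for beta-lactamase. Prior treatment: compound plus CDCA (50 uM final), 16 h, 37 C, HEK 293T FXR-bla cells.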

[13] = biological target: Vitamin D3 receptor (Homo sapiens) (UniProt P11473); assay: qHTS assay to identify small molecule antagonists of the vitamin D receptor (VDR) signaling pathway (AID 743223; active = well fitted inhibition curve with a large enough effect in the signal ratio in the repeat runs, not every such curve was filed as active; the % refers to the signal ratio)
Procedure, shortened: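 Inhibition of agonist-driven VDR signalling is scored in VDR-bla cells: 3 nM final 1alpha,25-dihydroxyvitamin D3 plus compound, 16 h at 37C, then beta-lactamase detection by FRET substrate fluorescence after 2 h.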

[14] = qHTS assay to identify small molecule agonists of the vitamin D receptor (VDR) signaling pathway - cell viability counter screen (AID 743224); also: nearly all actives have a fitted effect of over 50% in size; also: potency is read from the fitted curve at half-maximal effect
Procedure, shortened: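 Luminescence from CellTiter-Glo, read after 30 min at room temperature, reports viability of VDR-bla cells treated with compounds for 16 h at 37C in the wells used for the beta-lactamase FRET read.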

[15] = qHTS assay to identify small molecule antagonists of the vitamin D receptor (VDR) signaling pathway - cell viability counter screen (AID 743225); also: nearly all actives have a fitted effect of over 50% in size; also: potency is read from the fitted curve at half-maximal effect
Procedure, shortened: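 Compounds were pinned onto VDR-bla HEK 293T cells together with 1-alpha,25-dihydroxyvitamin D3 at 3 nM final. After 16 h at 37C and 5% CO2 plus the reporter readout, cell viability was measured by CellTiter-Glo luminescence (30 min, room temperature).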

[16] = qHTS assay to identify small molecule antagonists of the retinoid-related orphan receptor gamma (ROR-gamma) signaling pathway - cell viability counter screen (AID 1159520); also: nearly all actives have a fitted effect of over 50% in size; also: potency is read from the fitted curve at half-maximal effect
Procedure, shortened: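 Tet-on ROR gamma CHO cells were given compounds for 2 hr, then doxycycline hyclate at 1 uM final, and incubated 16 hr at 37 C. Viability was measured as ATP content by CellTiter-Glo luminescence.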

[17] = qHTS assay to identify small molecule agonists of the AP-1 signaling pathway (AID 1159526; calls by dose curve)
[18] = qHTS assay to identify small molecule agonists of the endoplasmic reticulum stress response signaling pathway - cell viability counter screen (AID 1159517; calls by dose curve; also: nearly all actives have a fitted effect of over 50% in size; also: potency is read from the fitted curve at half-maximal effect)
Procedure, shortened: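 ESRE-bla HeLa cells, 1,500 per well, seeded overnight then treated with compounds for 5 hr at 37 C. After the beta-lactamase read, viability in the same wells is measured by CellTiter-Glo luminescence after 30 min at room temperature.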

[19] = biological target: Retinoic acid receptor RXR-alpha (Homo sapiens) (UniProt P19793); assay: qHTS assay to identify small molecule agonists of the RXR signaling pathway (AID 1159527; calls by dose curve; also: nearly all actives have a fitted effect of over 35% in size)
Sequence of Retinoic acid receptor RXR-alpha (Homo sapiens) (P19793 whole entry, looked up): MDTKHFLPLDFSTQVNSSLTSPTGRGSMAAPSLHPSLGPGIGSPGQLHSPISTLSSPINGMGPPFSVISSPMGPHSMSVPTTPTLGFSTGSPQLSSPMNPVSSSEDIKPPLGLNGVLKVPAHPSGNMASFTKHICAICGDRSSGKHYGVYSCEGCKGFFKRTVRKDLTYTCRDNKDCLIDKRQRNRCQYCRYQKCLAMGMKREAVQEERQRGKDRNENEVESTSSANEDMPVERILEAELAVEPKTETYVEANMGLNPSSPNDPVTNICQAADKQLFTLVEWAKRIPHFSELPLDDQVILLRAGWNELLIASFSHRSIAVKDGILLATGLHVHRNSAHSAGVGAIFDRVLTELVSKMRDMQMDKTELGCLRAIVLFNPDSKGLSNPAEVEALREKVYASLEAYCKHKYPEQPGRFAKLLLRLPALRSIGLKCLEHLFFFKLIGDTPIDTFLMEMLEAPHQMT
Procedure, shortened: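 Using 9-cis retinoic acid as the reference agonist, chemicals were tested in HEK 293T cells […] for 16 hr; substrate loading lasted 2 hr at room temperature.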

Structure (SMILES) | Potency [1] | Potency [2] | Potency [3] | Potency [4] | Potency [5] | Potency [6] | outcome [7] | Potency [8] | Potency [9] | Potency [10] | Potency [11] | Potency [12] | Potency [13] | Potency [14] | Potency [15] | Potency [16] | Potency [17] | Potency [18] | outcome [19]
CC(C)OC(=O)C(O)(c1ccc(Cl)cc1)c1ccc(Cl)cc1 | inactive | inactive | inactive | inactive | inactive | inactive | inactive | inactive | 49 µM (active) | 54.5 µM (active) | 34.7 µM (active) | – | – | – | – | – | – | – | –
Cc1ccc(OP(=O)(Oc2ccccc2)Oc2ccccc2)cc1 | – | inactive | – | inactive | – | inactive | inactive | inactive | inactive | – | inactive | inactive | inactive | inactive | inactive | inactive | inactive | – | –
Clc1ccc(C(c2ccc(Cl)cc2)C(Cl)(Cl)Cl)cc1 | 49.3 µM (active) and 38.9 µM (active) | inactive | inactive | inactive | – | inactive | inactive | inactive | 55.3 µM (active) | 61.6 µM (active) | 34.9 µM (active) and 38.9 µM (active) | – | inactive | 55.3 µM (active) and 43.6 µM (active) and inactive | inactive | 61.6 µM (active) and inactive | – | – | –
O=S(=O)(c1ccc(Cl)cc1)c1ccc(Cl)cc1 | – | – | – | – | – | – | – | inactive | inactive | – | inactive | inactive | – | – | – | inactive | – | inactive | –
N#CC(Cl)Cl | inactive | – | inactive | – | – | inactive | – | inactive | inactive | – | inactive | inactive | inactive | inactive | inactive | inactive | inactive | – | inactive
Nc1ccccc1C(=O)OC/C=C/c1ccccc1 | 39 µM (active) | inactive | inactive | inactive | – | – | – | – | inactive | inactive | – | inactive | – | 49.1 µM (active) | – | inactive | – | inactive | –
Fc1cccc(Cl)c1CCl | inactive | inactive | – | inactive | inactive | inactive | inactive | – | inactive | inactive | inactive | – | – | inactive | – | inactive | inactive | – | inactive
Cc1c(Cl)c(=O)oc2cc(OP(=O)(OCCCl)OCCCl)ccc12 | inactive | – | inactive | – | – | inactive | – | – | inactive | inactive | inactive | inactive | – | inactive | inactive | inactive | inactive | – | inactive
CCCCCCCCCCCCCC[P+](CCCCCC)(CCCCCC)CCCCCC (tested in a mixture with another compound) | 2.46 µM (active) | – | 11 µM (active) | – | – | 7.76 µM (active) | – | – | 17.4 µM (active) | – | 21.9 µM (active) | – | – | 3.09 µM (active) | – | 15.4 µM (active) | – | 17.4 µM (active) | –
CCOC(=O)OC1=C(c2cc(C)ccc2C)C(=O)NC12CCC(OC)CC2 (stereo unspecified) | inactive | inactive | – | – | inactive | inactive | inactive | inactive | inactive | inactive | – | inactive | – | inactive | inactive | inactive | inactive | – | –
CN(C)C(=S)S | – | – | – | – | – | 0.386 µM (active) | – | – | 15.5 µM (active) | – | 38.9 µM (active) | 612 nM (active) and 4.36 µM (active) | inactive | 50 µM (active) and 1.09 µM (active) and 9.77 µM (active) | – | – | – | inactive | –
CCCCCCCCCCCCCCC(Br)C(=O)O (stereo unspecified) | – | 13.8 µM (active) | – | inactive | inactive | 21.9 µM (active) | – | – | 54.9 µM (active) | – | inactive | – | inactive | – | – | inactive | inactive | 38.9 µM (active) | inactive
COC12CC[C@@]3(C[C@@H]1C(C)(O)C(C)(C)C)[C@H]1Cc4ccc(O)c5c4[C@@]3(CCN1CC1CC1)[C@H]2O5 (stereo partly specified) | 48.2 µM (active) | – | – | – | – | – | inactive | – | 54.6 µM (active) | 54.1 µM (active) | 54.6 µM (active) | – | – | – | inactive | 60.7 µM (active) | – | – | –
CCCSP(=O)(OCC)SCCC | – | – | – | – | – | – | inactive | inactive | inactive | – | inactive | – | – | inactive | – | inactive | inactive | – | –
COc1ccc(OC)c(CC(C)N)c1 (stereo unspecified) | inactive | inactive | – | inactive | – | inactive | – | inactive | inactive | inactive | inactive | – | inactive | inactive | inactive | inactive | inactive | – | inactive
COP(=S)(OC)Oc1cc(Cl)c(Br)cc1Cl | inactive | inactive | – | – | – | inactive | inactive | inactive | inactive | – | inactive | – | inactive | inactive | inactive | – | inactive | inactive | –
O=c1ssc(Cl)c1Cl | 49 µM (active) | – | – | – | inactive | – | inactive | inactive | 27.5 µM (active) | – | – | inactive | – | 43.6 µM (active) | – | 15.4 µM (active) | – | – | –
CCN(CC)C(=S)[S-].CCN(CC)C(=S)[S-].[Zn+2] | 0.545 µM (active) | – | 0.433 µM (active) | – | – | 3.44 µM (active) | – | – | 12.2 µM (active) | 0.856 µM (active) | 12.2 µM (active) | 6.86 µM (active) | – | 0.217 µM (active) | 3.06 µM (active) | – | – | – | –
Cc1cc(N=Nc2ccccc2C)ccc1N | – | – | – | inactive | – | inactive | inactive | – | inactive | inactive | – | inactive | – | – | inactive | – | – | inactive | –
